Source: PubChem BioAssay (NCATS)
Results filed as inconclusive are left out. Calls of active or inactive are those of the source. Unless noted, calls come from the whole dose curve; as a rule, active = well fitted curve in the direction sought with a large enough effect; inconclusive = small, poorly fitted or top-dose-only effect, or another doubt; inactive = no such curve, though single readings can be large; an effect the other way counts as inactive or inconclusive.

Tests used:
[1] = qHTS for Inhibitors of Plasmodium falciparum (DD2) proliferation (AID 504314); note: potency is the fitted concentration of half-maximal effect;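 for activity, negative = inhibition: parasite DNA measured by SYBR Green fluorescence after red cell lysis; plate controls were DMSO vehicle for no effect and artemisinin wells for full effect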
Method in brief: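 Erythrocytes infected with P. falciparum Dd2 (0.3% parasitemia, 2.5% hematocrit) exposed to compound 72 h at 37C, 5% CO2. Parasite DNA quantified by SYBR Green fluorescence after saponin/Triton lysis overnight; normalized to 0.29 uM artemisinin and DMSO.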

[2] = qHTS for Inhibitors of Plasmodium falciparum (GB4) proliferation (AID 504315); note: nearly all actives have a fitted effect of over 50% in size; note: potency is the fitted concentration of half-maximal effect
Method in brief: (§1)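 Erythrocytes infected with P. falciparum line (0.3% parasitemia, 2.5% hematocrit final) incubated with compounds 72 h at 37 °C, 5% CO2; SYBR Green lysis buffer added, fluorescence read next day. Normalized to 0.29 uM artemisinin and DMSO.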

[3] = qHTS for Inhibitors of Plasmodium falciparum (7G8) proliferation (AID 504316); note: nearly all actives have a fitted effect of over 65% in size; note: potency is the fitted concentration of half-maximal effect
Method in brief: as §1

[4] = qHTS for Inhibitors of Plasmodium falciparum (HB3) proliferation (AID 504318); note: nearly all actives have a fitted effect of over 60% in size; note: potency is the fitted concentration of half-maximal effect
Method in brief: as §1

[5] = target: Atrial natriuretic peptide receptor 1 (Homo sapiens) (UniProt P16066); experiment: Natriuretic polypeptide receptor (hNpr1) antagonism - Pilot CMLD screen (AID 1347052; calls by dose curve;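 note: HEK293 cells with hNpr1 stimulated by hNppA peptide at 0.1 nM; cGMP level read as GloSensor luciferase luminescence after agonist stimulation; series mostly up to about 9.2 µM; % is set by controls: 0 for no effect and ±100 for the full control effect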)
Atrial natriuretic peptide receptor 1 (Homo sapiens), sequence (P16066 whole entry, looked up): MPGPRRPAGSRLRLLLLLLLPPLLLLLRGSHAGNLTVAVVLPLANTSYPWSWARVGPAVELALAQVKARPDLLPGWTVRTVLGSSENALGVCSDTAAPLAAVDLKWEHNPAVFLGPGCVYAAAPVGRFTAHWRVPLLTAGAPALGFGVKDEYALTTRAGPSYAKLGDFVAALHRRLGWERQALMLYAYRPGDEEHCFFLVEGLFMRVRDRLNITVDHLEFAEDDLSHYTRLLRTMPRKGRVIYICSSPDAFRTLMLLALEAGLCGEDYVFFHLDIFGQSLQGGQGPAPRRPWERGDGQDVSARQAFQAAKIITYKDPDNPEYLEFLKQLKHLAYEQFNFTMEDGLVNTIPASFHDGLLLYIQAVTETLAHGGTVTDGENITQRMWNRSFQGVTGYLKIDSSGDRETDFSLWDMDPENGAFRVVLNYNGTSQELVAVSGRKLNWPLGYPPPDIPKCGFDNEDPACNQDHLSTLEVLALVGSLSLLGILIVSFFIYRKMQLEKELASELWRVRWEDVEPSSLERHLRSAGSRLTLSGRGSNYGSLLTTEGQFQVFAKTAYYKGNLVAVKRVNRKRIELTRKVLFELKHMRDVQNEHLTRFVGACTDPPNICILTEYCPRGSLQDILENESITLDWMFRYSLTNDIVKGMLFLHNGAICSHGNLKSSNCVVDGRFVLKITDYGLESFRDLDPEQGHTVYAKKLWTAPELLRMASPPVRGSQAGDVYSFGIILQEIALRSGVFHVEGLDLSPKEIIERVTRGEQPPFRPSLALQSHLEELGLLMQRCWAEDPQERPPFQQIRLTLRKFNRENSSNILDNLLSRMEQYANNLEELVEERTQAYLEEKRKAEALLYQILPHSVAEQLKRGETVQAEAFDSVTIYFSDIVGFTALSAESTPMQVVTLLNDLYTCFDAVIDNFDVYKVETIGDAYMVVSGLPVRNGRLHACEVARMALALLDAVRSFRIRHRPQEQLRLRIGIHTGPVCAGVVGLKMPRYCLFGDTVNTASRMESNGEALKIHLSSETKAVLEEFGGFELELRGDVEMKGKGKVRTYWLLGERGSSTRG

C[C@H]1Cc2c(-c3ccccc3)nc3c(c2CO1)CN(S(=O)(=O)c1ccc(Cl)c2nonc12)CC3
inactive: Potency [1] | Potency [2] | Potency [3] | Potency [4] | Potency [5]

CCN1C(=NCc2cccc(Cl)c2)N[C@@H](CCc2ccccc2)[C@H](C(=O)OC)[C@H]1C
inactive: Potency [1] | Potency [2] | Potency [3] | Potency [4] | Potency [5]

CC(=O)OC[C@H]1O[C@H](C#Cc2ccccc2Cl)C=C[C@H]1OC(C)=O
inactive: Potency [1] | Potency [2] | Potency [3] | Potency [4] | Potency [5]

CC(=O)C1=CN(CCC=Cc2ccccc2)C(=O)NC1c1ccccc1 (configuration not stated)
inactive: Potency [1] | Potency [2] | Potency [3] | Potency [5]

COc1ccc(-c2nc(-c3ccccc3)c(NC(C)C)o2)cc1
active: Potency [1] 1690 nM | Potency [2] 1510 nM | Potency [3] 1510 nM
inactive: Potency [5]

CC(CCN1CCCCc2nc(C)c(C)cc21)=NO[C@H](C)c1cn([C@@H]2COC[C@@H]2O)nn1
inactive: Potency [1] | Potency [2] | Potency [3] | Potency [4] | Potency [5]

CC1(C)O[C@H]2OC([C@H](O)CON3C(=O)c4ccccc4C3=O)[C@H](O)[C@@H]2O1 (some centres not stated)
inactive: Potency [1] | Potency [2] | Potency [3] | Potency [5]

C=CCOC(=O)N[C@H](C(C(=O)OC)=C(C)NCc1ccccc1)c1cccc(OC)c1
inactive: Potency [1] | Potency [2] | Potency [3] | Potency [5]

C=CCOC(=O)C(C(C)=O)[C@@H](NC(=O)OC)c1ccc2ccccc2c1 (some centres not stated)
inactive: Potency [1] | Potency [2] | Potency [3] | Potency [5]

COC(=O)CC=C[C@@H](C)[C@H](NC(=O)OCC(Cl)(Cl)Cl)c1ccccc1
inactive: Potency [1] | Potency [2] | Potency [3] | Potency [5]

O=C1OC2(CCCCC2)CC2=C1[C@H]1O[C@](CCCCN3C(=O)c4ccccc4C3=O)(Cc3ccccc31)O2
active: Potency [1] 1500 nM | Potency [2] 1690 nM | Potency [3] 1690 nM | Potency [4] 1900 nM
inactive: Potency [5]

COCCN1C(=O)N[C@@H](c2cccc(C(F)(F)F)c2)[C@H](C(C)=O)[C@H]1C
inactive: Potency [1] | Potency [2] | Potency [3] | Potency [4] | Potency [5]

C[C@H]1Cc2c(COc3ccccc3)nc3c(c2CO1)CN(C(=O)C1CC1)CC3
inactive: Potency [1] | Potency [2] | Potency [3] | Potency [5]

CCCC[C@@H]1CN2[C@@H](CC[C@H](C)[C@@H]2c2ccc(Br)cc2)C(=O)O1
inactive: Potency [1] | Potency [2] | Potency [3] | Potency [4] | Potency [5]

CCOC(=O)NN=C1C[C@@H](O)[C@@H](O)[C@@H]2[C@H]3C(=O)N(c4ccc(F)cc4F)C(=O)[C@@H]3CC[C@H]12
inactive: Potency [1] | Potency [2] | Potency [3] | Potency [4] | Potency [5]

Cc1cc2c(c(=O)o1)[C@H]1O[C@](c3ccsc3)(Cc3ccccc31)O2
inactive: Potency [1] | Potency [2] | Potency [3] | Potency [4] | Potency [5]

CC1(OC(=O)c2ccco2)C(=O)C=C2C=C(c3ccsc3)OC=C2C1=O (configuration not stated)
inactive: Potency [1] | Potency [2] | Potency [3] | Potency [4] | Potency [5]

CC1(C)O[C@@H](C(O)(c2cc(C(F)(F)F)cc(C(F)(F)F)c2)c2cc(C(F)(F)F)cc(C(F)(F)F)c2)[C@H](C(O)(c2cc(C(F)(F)F)cc(C(F)(F)F)c2)c2cc(C(F)(F)F)cc(C(F)(F)F)c2)O1
inactive: Potency [1] | Potency [2] | Potency [3] | Potency [4] | Potency [5]

COCC=CC1=CC2=CC(=O)C(C)(OC(=O)c3cnc4ccccc4n3)C(=O)C2=CN1Cc1ccc(OC)cc1 (configuration not stated)
inactive: Potency [1] | Potency [2] | Potency [3] | Potency [4] | Potency [5]

CCOC(=O)CN1C(=O)N[C@@H](CCc2ccccc2)[C@H](C(=O)OC)[C@H]1C
inactive: Potency [1] | Potency [2] | Potency [3] | Potency [4] | Potency [5]

C=CC1=C2C=C(C3CC3)N(C(CO)CO)C=C2C(=O)C(C)(OC(=O)c2ccco2)C1=O (configuration not stated)
inactive: Potency [1] | Potency [2] | Potency [3] | Potency [4] | Potency [5]

CC(C)[C@@H](OCc1ccccc1)[C@H](C)C=NO[C@H](C)c1cn([C@@H]2COC[C@@H]2O)nn1
inactive: Potency [1] | Potency [2] | Potency [3] | Potency [4] | Potency [5]

C[C@@H]1CC[C@H]2C(=O)N(Cc3cccc([N+](=O)[O-])c3)C[C@@H](O)CN2[C@@H]1c1cccc(Br)c1
inactive: Potency [1] | Potency [2] | Potency [3] | Potency [4] | Potency [5]

COC1=C[C@H](C(=O)NCc2ccccn2)[C@H](C)[C@@H](c2ccccc2)CC1=O
inactive: Potency [1] | Potency [2] | Potency [3] | Potency [5]

CCCCc1nc2c(c3c1C[C@H](C)OC3)CN(C(=O)C1CCCCC1)CC2
inactive: activity, negative = inhibition [1] -0.437% [at 1.12 µM] | Potency [2] | Potency [3] | Potency [4] | Potency [5]

C=C=CCCN1C(=O)NC(c2ccccc2)C(C(=O)OC)=C1C (configuration not stated)
inactive: Potency [1] | Potency [2] | Potency [3] | Potency [4] | Potency [5]
